Experimental data as given in PubChem BioAssay AID2061318 (National Center for Advancing Translational Sciences (NCATS), 2025).
Results filed as inconclusive are left out. Active and inactive are the calls of the source. The call rests on the fitted dose curve; in most records, active means well fitted inhibition curve with a large enough effect; inconclusive means small, poorly fitted or top-dose-only effect; inactive means flat fitted curve, though single readings scatter.

assay: Identification of antibody-drug conjugate (ADC) payloads which are substrates of ATP-binding cassette drug efflux transporters: ABCB1-HEK293-MDR-19 cell line; conditions: HEK293 ABCB1 (MDR-19) viability, CellTiter-Glo, 48 h
From the text: Antibody-drug conjugates (ADCs) feature an antibody recognizing a specific protein joined to a potent toxic payload. Numerous antibody-drug conjugates have received FDA approval; however, clinical resistance arises. Resistance mechanisms include decreased expression or mutation of the antibody target, impaired payload release, or increased expression of ATP-binding cassette (ABC) efflux transporters associated with multidrug resistance. We therefore sought to characterize the interaction of ABC multidrug transporters with ADC payloads. We performed a high-throughput screen with 27 common ADC payloads using cells lines expressing ABC transporters P-glycoprotein (P-gp, encoded by ABCB1) or ABCG2 (encoded by ABCG2). Confirmatory assays were also performed using cells transfected to express P-gp, ABCG2, or MRP1 (encoded by ABCC1). Several commonly used ADC payloads were substrates of P-gp, including calicheamicin gamma1, monomethyl auristatin E, DM1, and DM4. All the pyrrolobenzodiazepines tested - SJG136, SGD-1882, SG2057, and SG3199 - were substrates of P-gp, ABCG2, and MRP1. […] These findings highlight the risk of transporter-mediated resistance with certain ADC payloads and underscore the importance of selecting payloads that evade ABC transporter recognition in future ADC development.
HEK-293 cells were transfected with empty vector (pcDNA) or vector containing the human ABCB1 (MDR-19), ABCG2 (R-5), or ABCC1 gene (MRP1) and were maintained in EMEM with 2 mg/mL G418 added to maintain transporter expression. The HeLa derivative KB-3-1 and the P-gp overexpressing KB-8-5-11 subline were maintained in DMEM; KB-8-5-11 additionally received 100 ng/mL colchicine. H460 parental cells were obtained from the Division of Cancer Treatment and Diagnosis Tumor Repository, National Cancer Institute at Frederick, MD and were cultured in RPMI. The ABCG2 expressing subline H460 MX20 was generated by selecting H460 cells in 20 nM mitoxantrone. Media in all cases was supplemented with 10% FBS and 1% penicillin-streptomycin. We explored 27 common ADC payloads, in two orthogonal, paired cell line sets-a drug selected and transfected set for each transporter--to identify substrates of the ABC transporters P-gp and ABCG2. Compounds were sourced from Levena Biopharma (San Diego, CA), Selleck Chem (Houston, TX), ChemieTek (Indianapolis, IN), or Microsource Discovery Systems (Gaylordsville, CT). Screening was performed as previously described. Briefly, cells were plated at a density of 500 cells/well in 1536 well plates with compounds added using a 1536-head pin tool (Kalypsys, San Diego CA). Cells were incubated with cytotoxic drugs and processed with CellTiter Glo reagent (Promega, Madison, WI) to determine viability after 48 hours. P-gp substrates were identified by comparing compound activity between paired sets of low-expressing (sensitive) and over-expressing (resistant) cell lines.

SMILES | Potency
CC(C)(C)OC(=O)Nc1ccc2[nH]c(C(=O)N3C[C@@H](CCl)c4c3cc(O)c3ccccc43)cc2c1 | 9.4 nM (active)
COc1cc2cc(c1Cl)N(C)C(=O)C[C@H](O)[C@]1(C)O[C@H]1[C@H](C)C1C[C@@](O)(NC(=O)O1)[C@H](OC)/C=C/C=C(\C)C2 | 2980 nM (active)
CN(C)CCOc1ccc2[nH]c(C(=O)N3C[C@@H](CCl)c4c3cc(O)c3ccccc43)cc2c1 | 0.4 nM (active)
CCN(C(C)=O)[C@H]1CO[C@@H](O[C@H]2[C@H](O[C@H]3C#C/C=C\C#C[C@]4(O)CC(=O)C(NC(=O)OC)=C3/C4=C\CSSSC)O[C@H](C)[C@@H](NO[C@H]3C[C@H](O)[C@H](SC(=O)c4c(C)c(I)c(O[C@@H]5O[C@@H](C)[C@H](O)[C@@H](OC)[C@H]5O)c(OC)c4OC)[C@@H](C)O3)[C@@H]2O)C[C@@H]1OC | 748 nM (active)
CCc1c2c(nc3ccc(O)cc13)-c1cc3c(c(=O)n1C2)COC(=O)[C@]3(O)CC | 11.8 nM (active)
COC(=O)c1cc2c3c(cc(O)c2[nH]1)N(C(=O)c1cc2cc(OC)c(OC)c(OC)c2[nH]1)CC3CCl (centres undefined) | 0.5 nM (active)
COc1cccc2c1C(=O)c1c(O)c3c(c(O)c1C2=O)C[C@@](O)(C(=O)CO)C[C@@H]3O[C@H]1C[C@H]2[C@H](O[C@@H]3[C@@H](OC)OCCN32)[C@H](C)O1 | 0.0941 nM (active)
COc1cccc2c1C(=O)c1c(O)c3c(c(O)c1C2=O)C[C@@](O)(C(=O)CO)C[C@@H]3O[C@H]1C[C@H](N)[C@H](O)[C@H](C)O1 | 748 nM (active)
CCN[C@H]1CO[C@@H](O[C@H]2[C@H](O[C@H]3C#C/C=C\C#C[C@]4(O)CC(=O)C(NC(=O)OC)=C3/C4=C\CSSSC)O[C@H](C)[C@@H](NO[C@H]3C[C@H](O)[C@H](SC(=O)c4c(C)c(I)c(O[C@@H]5O[C@@H](C)[C@H](O)[C@@H](OC)[C@H]5O)c(OC)c4OC)[C@@H](C)O3)[C@@H]2O)C[C@@H]1OC | 14.9 nM (active)
